Data taken from the supplement of paper PMC12297408.
Counter-ions that a name gives are not always drawn. Values without a mark were called inactive.

Tested on: Plasmodium falciparum NF54/iGP1_RE9H ulg8 stage V gametocytes
Experiment: gametocyte viability (luciferase signal relative to DMSO control) (% of DMSO control); higher = less gametocytocidal activity, active = 50 or less
Details: exposure time: 72 h
Method: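 Synchronous P. falciparum NF54/iGP1_RE9H ulg8 mature stage V gametocytes (day 12) were exposed to Cayman Epigenetics Screening Library compounds at 10 µM or 1 µM for 72 h at 37 °C. Viability was read as RE9H luciferase bioluminescence, normalised to DMSO plate controls (100%); 50 µM methylene blue was the positive control.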

Compound	gametocyte viability (concentration: 1 µM)	gametocyte viability (concentration: 10 µM)
Cn1cc(CCn2cnc(-c3cnn(C)c3)c2-c2ccc(C#N)cc2)cn1	91.3	89.1
Cc1[nH]c2ccccc2c1CCNCc1ccc(/C=C/C(=O)NO)cc1 [Panobinostat]	60.2	61.4
O=C1/C(=C/c2ccc(O)c(Br)c2)CCC/C1=C\c1ccc(O)c(Br)c1 [HAT Inhibitor II]	89.2	83.2
COc1cc(C#N)ccc1S(=O)(=O)Nc1ccc2c(c1)cc(C)c(=O)n2C	86.6	91.4
Nc1ncn([C@H]2C[C@H](O)[C@@H](CO)O2)c(=O)n1 [Decitabine]	90.6	90
CC(/C=C/C(=O)NO)=C\[C@@H](C)C(=O)c1ccc(N(C)C)cc1 [Trichostatin A]	53.7	35.4 (active)
CC(C)Oc1ccc(-c2c[nH]cc2CN(C)CCN)cc1 [MS023 (hydrochloride)]	64.4	30.3 (active)
CCN(c1cc(-c2ccc(CN3CCOCC3)cc2)cc(C(=O)NCc2c(C)cc(C)[nH]c2=O)c1C)C1CCOCC1	95.1	93
Cc1nn(C)cc1CN1CCC(c2ccc(C(=O)Nc3ccccc3N)cc2)CC1	86	90.2
COc1nnc2ccc(N3CCC(c4ccc(OCCN5CCN(C)C(=O)[C@H]5C)cc4)CC3)nn12	93.3	90.3
COC(=O)c1ccc2c(c1)nc(NC(=O)c1ccccc1)n2CCCc1ccccc1	86.9	54.7
COc1cc2c(NC3CCN(C)CC3)nc(N3CCCN(C)CC3)nc2cc1OCCCN(C)C	89.8	84
CN(C)Cc1ccc(S(=O)(=O)n2ccc(/C=C/C(=O)NO)c2)cc1 [Resminostat (hydrochloride)]	94.8	77.8
COc1cccc2c1c(O)c(C(=O)N(C)c1ccc(C(F)(F)F)cc1)c(=O)n2C [Tasquinimod]	83.1	82.9
COc1cc2c(cc1-c1c(C)noc1C)ncc1[nH]c(=O)n([C@H](C)c3ccccn3)c12	91.5	97.8
O=C(CCCCCCSc1ccc2ccccc2c1)NO	84.8	84.6
CC(NC(=O)c1ccccc1/N=C/c1c(O)ccc2ccccc12)c1ccccc1 (stereo not given) [Sirtinol]	102	95
CS(=O)(=O)c1ccc(-c2cnc(NCc3ccco3)n3cnnc23)cc1	88.5	91.4
COc1cc(Br)c(Nc2nc(-c3c(C)nc4ncccn34)cs2)c(Br)c1	94.5	93.6
O=C(O)C(Cc1c[nH]c2ccccc12)N1C(=O)c2ccccc2C1=O (stereo not given)	86.9	84.3
COc1ccc(CCc2nc3cc(-c4c(C)noc4C)ccc3n2C[C@H](C)N2CCOCC2)cc1Cl	78.4	68.6
Nc1c(S(=O)(=O)c2ccccc2)c2nc3ccccc3nc2n1-c1ccc(F)cc1	66.8	56.6
CCn1c2ccccc2c2cc(CNCc3ccccc3OC)ccc21 [HLCL-61 (hydrochloride)]	85	94
Cn1cccc1C(=O)N1CCc2cc(C(=O)NO)ccc2C1 [HDAC6 Inhibitor]	87	91.2
Cc1cc(Nc2ccc(NC(=O)c3ccc(Nc4ccnc5ccccc45)cc3)cc2)nc(N)n1	31.4 (active)	2.18 (active)
O=C(c1cncc(Br)c1)N1CCC(N2CCCC2)CC1	86.5	91.4
COc1ccc(S(=O)(=O)ON=C2C=C(C)C(=O)C(C)=C2)cc1	87.3	43.2 (active)
Cn1cc(C(=O)Nc2ccc3c(c2)OCCO3)c2ccccc2c1=O	82.7	79.9
O=C(CCl)Nc1ccc(S(=O)(=O)c2ccc(NC(=O)CCl)cc2)cc1	78.5	45 (active)
CN=C(NC)NCCCNCCCNCCCNC(=NC)NC [Lysine-specific Demethylase Inhibitor (1C) (hydrochloride)]	85.5	81.1
